# Source: PubChem BioAssay AID1626 (SRMLSC, 2009)
# Out of some 220,000 compounds screened, about 2,000 (0.91%) were called active. Another 2% or so got no clear call; they are omitted. Only a sample is shown. Potency and affinity values are given separately. A number with no mark means an inactive call. No stated cut-off is given here; in the data, inconclusive means inhibition above about 80% without an active follow-up result; inactive means below that; test concentration not stated here.
# Experiment: M. tuberculosis H37Rv growth inhibitors, H37Rv strain (AID 1626);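 further: bacteria incubated seven days before Alamar blue readout; 0% = bacteria only wells and 100% = bacteria with antibiotic wells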
# Settings: active compounds read high, concentration not given here
row,SMILES,inhibition [%]
1,O=C(C[n+]1cc(-c2ccc(Cl)c(Cl)c2)n2c1CCC2)OCc1ccccc1,4.51
2,O=C(C[n+]1cc(-c2ccc(Cl)c(Cl)c2)n2c1CCC2)c1cccs1,3.68
3,CCOCCCNCc1ccc(OC)cc1,-2.12
4,N#Cc1nc(-c2ccccc2F)oc1NCCc1ccccn1,4.27
5,Cc1cc(C)cc(NC(=O)Nc2ccc3c(c2)N(C)C(=O)CS3)c1,1.91
6,CCC1CCC/C1=N\NC(=O)c1cc(C)[nH]n1 (stereo not given),-7.04
7,CC(C)(C)C(=O)COc1ccccc1[N+](=O)[O-],0.09
8,NNC(=O)COc1ccccc1[N+](=O)[O-],-1.65
9,CC(C)(Oc1ccc(Cl)cc1)C(=O)N/N=C/c1cn[nH]c1-c1ccccc1,-0.17
10,CC1CCC2(CC1)OCC1(CCC3(COC4(CCC(C)CC4)OC3)C1=O)CO2 (stereo not given),-1.15
11,CCOC(=O)CNC(=O)CNC(=O)c1ccc(OC)cc1,-5.13
12,CCCCOc1ccc(C(=O)NCC(=O)NCC(=O)OCC)cc1,5.43
13,Cc1ccc(S(=O)(=O)N(C)C)cc1-n1c(SCC(=O)Nc2ccccc2)nc2ccccc2c1=O,1.63
14,Cc1nnc(Sc2cc(NCCO)c([N+](=O)[O-])c3nonc23)s1,-7.45
15,CCOC(=O)N1CCN(c2cc(NCCO)c([N+](=O)[O-])c3nonc23)CC1,-2.1
16,Cc1nnc(Sc2cc(NCCCO)c([N+](=O)[O-])c3nonc23)s1,-2.43
17,Cn1ccnc1Sc1cc(NCCCO)c([N+](=O)[O-])c2nonc12,2.79
18,COC(=O)CNC(=O)COC(=O)/C=C/c1ccccc1[N+](=O)[O-],3.19
19,Cc1ccc(S(=O)(=O)NCCc2nnc3ccc(NCCCOC(C)C)nn23)cc1,0.94
20,CC1(c2ccc([N+](=O)[O-])cc2)CC(C)(C)N(C(=O)c2ccccc2)c2ccccc21 (stereo not given),6.73
21,CC1(c2cc([N+](=O)[O-])cc([N+](=O)[O-])c2)CC(C)(C)N(C(=O)c2ccccc2)c2ccccc21 (stereo not given),2.82
22,CC(=O)C1=C(O)C(=O)N(Cc2ccco2)C1c1ccc2c(c1)OCO2 (stereo not given),-9.04
23,CC(C)NC(=O)C(=O)NCCc1ccc(Cl)cc1,-1.47
24,CCOC(=O)c1c(C)[nH]c(NC(=O)Nc2c(C)n(C)n(-c3ccccc3)c2=O)c1C,-2.03
25,COc1ccc(O)c2c(=O)c3c(OC)cc4c(c3oc12)C1C=COC1O4 (stereo not given),-3.61

row,SMILES,inhibition [%]
1,CSc1ccccc1C(=O)C1CCCN(Cc2cnn(-c3ccccc3)c2)C1 (stereo not given),0.775
2,Cn1cc(CN2CCCC(C(=O)c3ccc(-c4ccccc4)cc3)C2)cn1 (stereo not given),-1.15
3,Cc1ccc(NC(=O)/C=C\C(=O)NCC(=O)O)cc1,-2.38
4,COC(=O)C1=C(C(=O)OC)[C@@H]2Nc3ccccc3[C@@]23C[C@@H](C(=O)OC)N(C(=O)c2ccco2)C3=N1,-1.72
5,O=C(NCc1cn(-c2ccccc2)nc1-c1ccccc1)c1ccc([N+](=O)[O-])cc1,-4
6,O=C(NCc1cn(-c2ccccc2)nc1-c1ccccc1)c1cccc([N+](=O)[O-])c1,10.1
7,O=C(NCc1ccco1)c1cc([N+](=O)[O-])ccc1Cl,-6.78
8,Cc1ccc(C(=O)NCc2ccco2)cc1[N+](=O)[O-],0.79
9,CCOc1ccc(-c2cnc(N)n2C)cc1,5.53
10,Cc1ccc(CSCCNC(=O)CN(c2cccc([N+](=O)[O-])c2)S(C)(=O)=O)cc1,0.16
11,Cc1noc(C)c1COC(=O)C1(c2cccc(F)c2)CCCC1,5.81
12,CCOC(=O)CC(=O)CSc1ncnc2c1nnn2-c1ccc(OC)cc1,0.52
13,COC(=O)c1cccc(COC(=O)c2cccnc2SC)c1,5.06
14,Cc1nn(C)c2ncc(C(N)=O)c(Oc3ccc(Cl)cc3)c12,-11.3
15,Cc1nc(-c2ccc(Cl)cc2)sc1C1(C)CC(c2cccc([N+](=O)[O-])c2)=NO1 (stereo not given),-8.66
16,Cc1ccccc1CN(c1ccc(C(=O)NCc2cccnc2)cc1)S(C)(=O)=O,-13.5
17,Cc1ccc(SCC(=O)Nc2ccc(S(=O)(=O)Nc3nccs3)cc2)cc1,13.6
18,Fc1ccc(-n2cc(-c3ccccc3)c3c(NN4CCOCC4)ncnc32)cc1,-8.02
19,c1ccc(-c2cn(-c3ccccc3)c3ncnc(NCCCN4CCOCC4)c23)cc1,1.78
20,CCN=C(N/N=C/c1ccc([N+](=O)[O-])cc1)SC,-6.2
21,O=C(CNc1ccccc1C(=O)O)c1ccccc1,-10.8
22,Cc1ccc(NC(=O)C/C(N)=N/O)cc1C,72.6
23,Cc1ccc(S(=O)(=O)N(C)Cc2ccc(C(=O)NN=C3C4CC5CC(C4)CC3C5)cc2)cc1,-4.86
24,Nc1cc(N)cc(-c2nc3ccccc3o2)c1,53
25,Nc1nc(-c2cc3ccccc3o2)cs1,3.5

row,SMILES,inhibition [%]
1,CNc1ccccc1C(C)(C)c1cc(-c2cccc(OC)c2)no1,3.34
2,Cn1/c(=N\NC(=O)C2CCCCC2)sc2ccccc21,4.34
3,CCOC(=O)c1c(C)n(C)c2ccc(OCC(N)=O)cc12,0.2
4,CCOC(=O)c1c(C)n(C)c2ccc(OC(C)=O)cc12,-1.73
5,Cc1nn(C)c(C(=O)N/N=C/c2ccccc2)c1[N+](=O)[O-],-7.25
6,COc1ccc(-n2c(SC3CCOC3=O)nc3ccccc3c2=O)cc1Cl (stereo not given),5.75
7,CN1CCN(c2ccc(NC(=O)COc3ccccc3Cl)cc2)CC1,6.62
8,COc1cccc(C(C(=O)NC2CCCC2)N(Cc2ccccc2OC)C(=O)c2ccco2)c1 (stereo not given),2.53
9,COc1ccc(Nc2oc(COc3ccc(OC)cc3)nc2C#N)cc1,-0.92
10,Cc1ccc2cccc(OC(=O)/C=C\c3ccccc3)c2n1,-1.17
11,CN(C(=O)Oc1cccc2cccnc12)c1ccccc1,1.95
12,COc1ccccc1/C=C/C(C)=O,-0.82
13,COc1ccccc1/C=C/C(=O)NCc1ccccn1,-4.28
14,CCCNS(=O)(=O)c1ccc(NC(=O)Cc2cccs2)cc1,5.56
15,C/C=C/c1ccc(OCCCCOc2ccccc2C(C)=O)c(OC)c1,6.35
16,Brc1cccc(OCCOCCn2ccnc2)c1,4.09
17,O=C(NCCN1CCc2ccccc2C1)C1CCN(S(=O)(=O)N2CCC3(CC2)OCCO3)CC1,-3
18,O=C(NCc1ccco1)c1ccccc1Br,-5.82
19,O=C(NCc1ccco1)c1ccccc1-c1ccccc1,-5.77
20,O=c1ccnc(SCc2ccccc2Cl)[nH]1,3.49
21,CC(C)c1cc(C(=O)N2CCCC(C(=O)c3ccc4ccccc4c3)C2)on1 (stereo not given),5.22
22,CN(C)c1ccccc1C(=O)N1CCCC(C(=O)c2ccc3ccccc3c2)C1 (stereo not given),-4.94
23,Cc1cccc2c1NC(=O)C21N2CCCC2C(C(=O)c2ccc3ccccc3c2)C12C(=O)Nc1ccccc12 (stereo not given),21.8
24,CCc1ccc2c(c1)[C@]1(C(=O)N2)[C@@H]2C(=O)N(Cc3ccccc3)C(=O)[C@@H]2[C@@H]2CCCN21,3.94
25,CCc1cccc2c1NC(=O)[C@]21[C@@H]2C(=O)N(Cc3ccccc3)C(=O)[C@@H]2[C@@H]2CCCN21,-9.59

row,SMILES,inhibition [%]
1,CCn1nc(C)cc1C(=O)N1CCCC(C(=O)c2ccc3ccccc3c2)C1 (stereo not given),5.72
2,Nc1nc(N2CCN(C(=O)c3ccco3)CC2)nc2ccc(Br)cc12,10.2
3,Nc1c(Cl)ncnc1N1CCCC1,-5.84
4,CCCCOCCCNS(=O)(=O)c1ccccc1,-3.58
5,Cc1cc(Nc2cccc([N+](=O)[O-])c2)c2cccc(C)c2n1,-6.77
6,Cc1ccccc1C(=O)NNC1CC(=O)N(c2ccc3c(c2)OCCO3)C1=O (stereo not given),-10.4
7,O=C(COC(=O)c1ccc(O)cc1)Nc1cc(C(F)(F)F)ccc1Cl,0.39
8,c1ccc2oc(CCc3nc4ccccc4o3)nc2c1,0.98
9,CCS(=O)(=O)CCSc1nc2ccccc2o1,3.19
10,CCC(=O)c1ccc(OCCn2cnc3ccccc32)cc1,9.27
11,COc1ccc(NC(=O)c2ccco2)c(OC)c1,-9.54
12,COc1cc(NC(=O)c2ccco2)c(OC)cc1NC(=O)c1cc(OC)c(OC)c(OC)c1,3.83
13,Cc1ccc(-c2nnn(CC(=O)N(CC(=O)NC3CCCCC3)c3ccc(F)c(Cl)c3)n2)o1,1.56
14,O=C(Nc1ccccc1)N(Cc1ccc2c(c1)OCO2)Cc1nc2ccccc2c(=O)[nH]1,9.11
15,CCOC(=O)C1(CCc2ccccc2)CCN(Cc2nccn2CC)CC1,4.84
16,CCOC(=O)C1(CCc2ccccc2)CCN(Cc2ccc(O)cc2)CC1,1.73
17,Cn1cnnc1SCNC(=O)C(F)(F)F,-14.5
18,CCN(CC)C(=O)Oc1ccc2c(=O)c(-c3ccccc3)coc2c1,8.19
19,COc1ccccc1-c1coc2cc(OC(=O)N3CCOCC3)ccc2c1=O,0.83
20,CC(=O)Oc1ccc2c(=O)c(-c3ccccc3)coc2c1,71.2
21,CCOC(=O)c1oc2cc(OCC(N)=O)ccc2c(=O)c1-c1ccc(OC)c(OC)c1,-2.49
22,CCOC(=O)c1oc2cc(OC(C)=O)ccc2c(=O)c1-c1ccc(OC)c(OC)c1,-4.14
23,Cc1oc2cc(OCC(=O)O)ccc2c(=O)c1Oc1ccccc1,-10.7
24,Cc1oc2cc(OC(C)C(=O)O)ccc2c(=O)c1Oc1ccccc1 (stereo not given),-9.62
25,COc1ccccc1-c1coc2cc(OC(=O)/C=C/c3ccccc3)ccc2c1=O,12.4
